Measured values reported in PubChem BioAssay (NCATS).
Results filed as inconclusive are left out. Activity calls are given as the source filed them. Calls come from the whole dose curve; as a rule, active = well fitted inhibition curve with a large enough effect; inconclusive = small, poorly fitted or top-dose-only effect; inactive = flat fitted curve, though single readings scatter.
Potency is the fitted concentration of half-maximal effect.

Experiment: BET inhibitor-based combinations targeting novel dependencies in MECOM-rearranged (r) AML: AML-194 cell line (AID 2202237; note: nearly all actives have a fitted effect of over 40% in size)
Settings: AML-194 (MECOM-r AML) viability, CellTiter-Glo, 48 h; series mostly up to 46 µM
Summary of the method: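 Here, 11-point titrations of each agent were applied to 500 seeded cells and incubated 48 hr; CellTiter-Glo signal, scaled against DMSO and empty wells, was integrated as AUC, then Z-scored within the individual line.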
For COc1cc(N2CCC(N3CCN(C)CC3)CC2)ccc1Nc1ncc(Cl)c(Nc2ccccc2S(=O)(=O)C(C)C)n1, the Potency was 16.6 µM (active). For CC(=O)N(O)CCCCCNC(=O)CCC(=O)N(O)CCCCCNC(=O)CCC(=O)N(O)CCCCCN, the Potency was 9.34 µM (active). For CC(C)[C@H](C(=O)Nc1ccc(C(=O)NO)cc1)c1ccccc1, the Potency was 0.833 µM (active). With O=C(NCC1CCCCN1)c1cc(OCC(F)(F)F)ccc1OCC(F)(F)F (stereo unspecified) the Potency was “inactive”. In the case of Clc1ccccc1CN1CCc2sccc2C1, the Potency is reported as “inactive”. In the case of Cc1c(-c2ccc(O)cc2)n(Cc2ccc(OCCN3CCCCCC3)cc2)c2ccc(O)cc12, the Potency is reported as 26.3 µM (active). In the case of Cc1cc2c(C(C)C)c(O)c(O)c(C=O)c2c(O)c1-c1c(C)cc2c(C(C)C)c(O)c(O)c(C=O)c2c1O, the Potency is reported as 13.2 µM (active). For CC(C)n1nc(-c2cc3cc(O)ccc3[nH]2)c2c(N)ncnc21, the Potency was 0.417 µM (active). With Cc1nc(N)sc1-c1ccnc(Nc2ccc(N3CCOCC3)cc2)n1 the Potency was 4.17 µM (active). For Cc1coc2c1C(=O)C(=O)c1c-2ccc2c1CCCC2(C)C, the Potency was “inactive”. In the case of CCCOc1ccc2nc(NC(=O)OC)[nH]c2c1, the Potency is reported as 0.235 µM (active).
